BAZ2B block = qHTS Assay for Inhibitors of BAZ2B. AlphaScreen BAZ2B-H3K14Ac peptide displacement. Potency, µM (series often up to 114 µM), for the others: at the top dose activity change, negative = inhibition, most hits filed as inhibitors. 4.4% of 360,000 active; also: % is scaled to controls: 0 for no effect and ±100 for the full control effect; nearly all actives have a fitted effect of over 60% in size
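AlphaScreen displacement: compounds (up to 110uM) incubated 30 min at room temperature with a preformed 50 nM BAZ2B/50 nM biotinylated H3K14Ac peptide complex in PBS pH 7.4 with Tween-20. Donor and acceptor beads at 10 ug/mL final added, 20 min light-protected before reading.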
G9a block = qHTS Assay for Inhibitors of Histone Lysine Methyltransferase G9a. 8.8% of 350,000 active. G9a H3K9 monomethylation, AlphaScreen, 2 h. Potency, µM (top dose mostly 102 µM), inactives show top-dose activity, negative = inhibition, hits mostly inhibitors. Histone-lysine N-methyltransferase EHMT2 (Homo sapiens), Q96KQ7; also: % is scaled to controls: 0 for no effect and ±100 for the full control effect; nearly all actives have a fitted effect of over 75% in size
Target sequence (Q96KQ7 913-1193 limits assumed): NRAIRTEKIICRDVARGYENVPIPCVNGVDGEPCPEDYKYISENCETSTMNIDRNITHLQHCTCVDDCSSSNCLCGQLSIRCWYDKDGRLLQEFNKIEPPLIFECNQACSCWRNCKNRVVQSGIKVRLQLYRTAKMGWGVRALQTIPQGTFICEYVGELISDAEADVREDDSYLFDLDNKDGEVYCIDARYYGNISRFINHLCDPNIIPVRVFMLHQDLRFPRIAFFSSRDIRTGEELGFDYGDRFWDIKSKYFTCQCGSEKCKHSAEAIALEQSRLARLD
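G9a (20 nM) preincubated 15 min RT with compounds, then 500 nM biotinylated H3K9 peptide and 20 uM SAM added; 2 h RT reaction. Monomethyl-H3K9 product detected by AlphaScreen with anti-H3K9me1 antibody, streptavidin donor and anti-rabbit IgG acceptor beads.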
Sfp inh = qHTS Assay for Inhibitors of Bacillus subtilis Sfp phosphopantetheinyl transferase (PPTase) | 3.5% of 310,000 active | Biochemical Sfp PPTase activity, qHTS | 4'-phosphopantetheinyl transferase ffp (Bacillus subtilis), Q9F4F7 | Potency, µM, for inactives: largest response in the series, negative = inhibition, actives largely listed as inhibitors;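 also: the enzyme is Sfp with the accession as filed and its product quenches rhodamine fluorescence; 0% = enzyme reaction without inhibitor and -100% = no enzyme wells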
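Sfp 15 nM + cpd, 15 min RT; start w/ rhodamine-CoA 5 uM, BHQ-2-YbbR 12.5 uM (final); 50 mM Hepes pH 7.6, 10 mM MgCl2, 0.01% NP-40, 0.01% BSA; read 525/598 nm at 0 and 30 min.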
HP1b chromo inh = HTS for Inhibitors of HP1-beta Chromodomain Interactions with Methylated Histone Tails; Chromobox protein homolog 1 (Homo sapiens), P83916; AlphaScreen HP1-beta / biotin-H3K9me3 peptide binding; Potency, µM (top dose mostly 114 µM), for the others: top-dose activity change, negative = inhibition, actives largely listed as inhibitors; 0.56% of 390,000 active; AID 540317, 2011; also: nearly all actives have a fitted effect of over 70% in size
Target sequence (P83916 whole entry, looked up): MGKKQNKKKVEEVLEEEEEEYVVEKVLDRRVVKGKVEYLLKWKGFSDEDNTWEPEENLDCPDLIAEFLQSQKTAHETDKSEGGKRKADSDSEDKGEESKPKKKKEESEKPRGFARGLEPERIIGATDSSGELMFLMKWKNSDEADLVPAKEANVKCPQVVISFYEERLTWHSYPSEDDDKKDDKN
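AlphaScreen: HP1-beta (50 nM) preformed 30 min with biotin-H3(1-18)K9me3 peptide (50 nM) in PBS pH 7.4, 0.01% Tween-20. Compound added for 30 min at RT, then streptavidin donor/nickel chelate acceptor beads (10 ug/mL) for 30 min.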
PLK1 PBD inh = qHTS for Inhibitors of PLK1-PDB (polo-like kinase 1 - polo-box domain): Primary Screen; 2.8% of 360,000 active; Potency, µM, without a hit: max response, negative = inhibition, most hits filed as inhibitors; Plk1 PBD binding of FITC phosphopeptide, fluorescence polarization; Serine/threonine-protein kinase PLK1 (Homo sapiens), P53350; also: series mostly up to about 57 µM; % is scaled to controls: 0 for no effect and ±100 for the full control effect; nearly all actives have a fitted effect of over 65% in size
JMJD2A Tudor inh = qHTS Assay for Inhibitors of JMJD2A-Tudor Domain | Lysine-specific demethylase 4A (Homo sapiens), O75164 | AlphaScreen JMJD2A-Tudor / H3K4me3 peptide binding | Potency, µM (titrated, usually from 114 µM), for the others: top-dose activity change, negative = inhibition, actives largely listed as inhibitors | 4.4% of 390,000 active; also: % is scaled to controls: 0 for no effect and ±100 for the full control effect; nearly all actives have a fitted effect of over 50% in size
Numbers without * were called inactive; ? = inconclusive; nt = no result shown; [ ] = another dose, or the depositor's remark. The list is not random: actives were taken first. Their share in the collection is about 12%. Calls follow the shape of the dose curve; as a rule, active = well fitted curve in the direction sought with a large enough effect; inconclusive = small, poorly fitted or top-dose-only effect, or another doubt; inactive = no such curve, though single readings can be large; an effect the other way counts as inactive or inconclusive. Potency is read from the fitted curve at half-maximal effect.

SMILES	BAZ2B block	G9a block	Sfp inh	HP1b chromo inh	PLK1 PBD inh	JMJD2A Tudor inh
CC1(C)Oc2ccc3ccc(=O)oc3c2/C(=C/Nc2cccc(O)c2)C1=O	?	45µM*	-6%	?	-10%	40µM*
COc1ccc(-c2cn(-c3ccccc3)nc2CO)cc1	7%	-6%	7%	31%	9%	-12%
CC(CCc1ccccc1)NS(=O)(=O)c1ccccc1 (centres undefined)	5%	32%	1%	76%	-3%	-2%
Cc1cc(C)cc(NC(=O)CSc2ccc(-c3cccs3)nn2)c1	-27%	22µM*	1%	40%	?	-17%
Cc1ccc(C)c(OCC(=O)Nc2ccccc2C(=O)N2CCOCC2)c1	-14%	89µM*	7%	31%[57 µM]	-22%	-4%
COc1cccc(-n2nnnc2S(C)(=O)=O)c1	-1%	?	-27%	37%	7.5µM*	-10%
O=C(c1ccc(Cl)c(Cl)c1)N1CCC(=O)N(C(CO)Cc2ccccc2)CC1 (centres undefined)	nt	nt	nt	-22%	27µM*	35µM*
O=C(O)CCn1cc(/C=C/C(=O)c2ccc(Cl)cc2)c(-c2ccc(Br)cc2)n1	-35%	79µM*	1%	3%	?	-35%
N#Cc1c(NC(=O)COC(=O)c2nccnc2N)sc2c1CCCC2	79µM*	45µM*	nt	0%	-8%	25µM*
Cc1onc(-c2ccccc2)c1-c1csc(COc2ccccc2)n1	87%	429%	-7%	198%	-1%	152%
O=C(O)C(Cc1c[nH]c2ccccc12)NS(=O)(=O)c1cccc2nsnc12 (centres undefined)	-31%	?	56µM*	16%	?	-5%[57.1 µM]
COC(=O)c1ccc(N2CCN(CC(=O)c3ccc(-c4ccccc4)cc3)CC2)c([N+](=O)[O-])c1	-36%[57.1 µM]	45µM*	?	12%	-27%	-27%
COc1ccc(N(C)C(=O)c2nc(-c3cccc(F)c3)n3c2CCCCC3)c(OC)c1	-25%	-23%[59 µM]	nt	23%	nt	-27%
O=C(ONC(=O)C1C2C=CC(C2)C1C(=O)NOC(=O)c1ccccc1)c1ccccc1 (centres undefined)	nt	nt	nt	52%	6%	0.79µM*
Cc1cc(F)ccc1NC(=O)Cn1cc(S(=O)(=O)NC(C)C)c(S(=O)(=O)NC(C)C)c1	10%[57.1 µM]	4%[59 µM]	nt	33%	nt	1%
O=C(CSc1ccc2nnc(CCNC(=O)c3ccccc3)n2n1)Nc1ccc(F)cc1F	-2%	26%	16%	27%	3%	-8%
CC(=O)N1CCC[C@@]2(CCN(C(=O)Nc3ccccc3)C2)C1	nt	-2%[12.7 µM]	14%	nt	nt	nt
COc1cc2c(cc1OC)C(c1ccc(N)cc1)=NNC(=O)C2	nt	-23%[59 µM]	-9%	nt	nt	nt
O=C1Cc2ccccc2C(=O)N1c1cccc(Cl)c1	-28%	40µM*	6%	27%	?	-25%
COCC(=O)N1CCC[C@@]2(CCN(Cc3ccccc3)C2)C1	nt	9%[12.7 µM]	-1%	nt	nt	nt

Screening data (PubChem)
